# In PubChem BioAssay (EPA / NIEHS):
# “And” between values parts separate entries of the source, which are not always exact repeats. Equal entries are not always repeated. A structure can be active in one record and inactive in another. The source made the active and inactive calls. Rule for the calls: active = hit-call score of the fitted dose curve at least 0.9, where 1 is the maximum; inactive = score below 0.9.
# Assay: ATG_CRE_CIS: Attagene CIS-FACTORIAL HepG2 Assay for human cAMP Responsive Element (CRE) binding protein 3 (AID 2282926)
# Settings: HepG2 CRE cis-reporter, Attagene multiplexed mRNA; actives raise or lower the signal
# Experimental: ATG_CIS is a cell-based, multiplexed-readout assay that uses HepG2, a human liver cell line, with measurements taken at 24 hours after chemical dosing in a 24-well plate.ATG_CRE_CIS is one of 52 assay component(s) measured or calculated from the ATG_CIS assay. It is designed to make measurements of mRNA induction, a form of inducible reporter, as detected with fluorescence intensity signals by Reverse transcription polymerase chain reaction (RT-PCR) and Capillary electrophoresis technology.Data from the assay component ATG_CRE_CIS was analyzed into 1 assay endpoint. This assay endpoint, ATG_CRE_CIS, was analyzed with bidirectional fitting relative to DMSO as the negative control and baseline of activity. Using a type of inducible reporter, measures of mRNA for gain or loss-of-signal activity can be used to understand the reporter gene at the transcription factor-level as they relate to the gene CREB3. Furthermore, this assay endpoint can be referred to as a primary readout, because this assay has produced multiple assay endpoints where this one serves a reporter gene function. To generalize the intended target to other relatable targets, this assay endpoint is annotated to the dna binding intended target family, where the subfamily is basic leucine zipper.
# Human liver HepG2 cells are transiently transfected with multiple reporter transcription units (MRTUs) in 6-well plates using FuGene 6 reagent (Roche; 3 ml FuGene/1 mg DNA). The MRTU constructs are regulated by a cis-regulating element (promoter). […] A major difference between the CIS and TRANS system is that in CIS activities of endogenous TFs are measured, whereas the TRANS assay evaluates changes in activities of exogenous, chimeric NR-Gal4 proteins. […] At the end of 24 hour incubation, total RNA was isolated using TriZol reagent (Invitrogen). The isolated RNA is then reverse-transcribed using oligo(dT) primer and Mo-MLV reverse transcriptase (Invitrogen) with DNAse I (Ambion) treatment for 30 min. The one-tenth of the produced cDNA was amplified by PCR using Taq DNA polymerase (Invitrogen) and two reporter sequence-specific primers. The PCR products were fluorescently labeled by primer extension with 6-arboxyfluorescein (6-FAM) 5'-labeled reporter sequence-specific primer (2 min at 95 C, 20 s at 68 C and 10 min at 72 C) and these products were digested with 5U of HpaI (New England Biolabs) for 2h at 37 C. The fragments were purified using Qiaquick PCR columns (Qiagen), analyzed on an ABI 3130xL genetic analyzer (Applied Biosystems) with peak positions identified by using a set of X-rhodamine (ROX)-labeled MapMarker1000 molecular weight standards (BioVentures). The raw capillary electrophoresis data was processed using Attagraph software (Attagene).
SMILES,outcome,AC50
Sc1ccccc1,inactive,–
O=S(=O)(O)C(F)(F)C(F)(F)C(F)(F)C(F)(F)F,inactive,–
CO/C=C(/C(=O)OC)c1ccccc1COc1cccc(C(F)(F)F)n1,inactive,–
Clc1ccc(C(Cl)(Cl)Cl)cc1,inactive,–
Cc1ccccc1O,inactive,–
Clc1ccc(Cl)cc1,inactive,–
CCC(=O)O[C@H]1CC[C@H]2[C@@H]3CCC4=CC(=O)CC[C@]4(C)[C@H]3CC[C@]12C,–,144 µM (active) [middle of 4 runs]
Cc1cccc(C)c1N,inactive,–
CC(C)(c1ccccc1)c1ccc(O)cc1,inactive,33.4 µM (active) and 38.9 µM (active)
CCNc1nc(NC(C)C)nc(SC)n1,inactive,–
COS(=O)(=O)OC,inactive,–
CN(C)c1nc(=O)n(C2CCCCC2)c(=O)n1C,inactive,–
NS(=O)(=O)C(F)(F)C(F)(F)C(F)(F)C(F)(F)C(F)(F)C(F)(F)C(F)(F)C(F)(F)F,–,44.3 µM (active) and 40.2 µM (active) and 32.2 µM (active)
C=CC(=O)NCNC(=O)C=C,inactive,–
ClC1=C(Cl)[C@]2(Cl)[C@@H]3[C@H]4C[C@H]([C@@H]5O[C@H]45)[C@@H]3[C@@]1(Cl)C2(Cl)Cl,inactive,–
c1cc2ccc3cccc4ccc(c1)c2c34,inactive,–
Cc1ccc(O)c(C)c1,inactive,–

SMILES,outcome,AC50
O=C(O)C(F)(F)C(F)(F)C(F)(F)C(F)(F)C(F)(F)C(F)(F)C(F)(F)C(F)(F)C(F)(F)F,inactive,62.2 µM (active)
CC#Cc1cc(C)nc(Nc2ccccc2)n1,inactive,–
C1CC2OC2CC1C1CO1 (stereo not given),inactive,–
O=C(NC(=O)c1cc(F)c(F)cc1Cl)Nc1cc(F)ccc1N1CCC(C(=O)O)CC1,inactive,–
Cc1cc(-c2ccc(N)c(C)c2)ccc1N,inactive,–
Cc1ccccc1CO[C@@H]1C[C@@]2(C(C)C)CC[C@]1(C)O2,inactive,–
Cc1cccc([N+](=O)[O-])c1,inactive,–
CC(C)(O)C(=O)Nc1ccc([N+](=O)[O-])c(C(F)(F)F)c1,inactive,51 µM (active)
CC(c1ccc(O)cc1)(c1ccc(O)cc1)c1ccc(O)cc1,–,8.32 µM (active)
Clc1ccc(C(c2ccccc2Cl)C(Cl)(Cl)Cl)cc1 (stereo not given),inactive,–
O=C(N[C@H]1CN2CCC1CC2)c1cc2ccoc2cn1,inactive,–
CCCCCCCCCc1ccc(O)cc1,inactive,–
ClC(Cl)=C(c1ccc(Cl)cc1)c1ccc(Cl)cc1,inactive,167 µM (active)
CCC(C)(CC)c1cc(NC(=O)c2c(OC)cccc2OC)on1,–,1.16 µM (active)
Oc1c(Cl)c(Cl)c(Cl)c(Cl)c1Cl,inactive,19.3 µM (active) and 10.2 µM (active)
CCC(C)(c1ccc(O)cc1)c1ccc(O)cc1,inactive,53.2 µM (active)
O=C(O)C(F)(F)C(F)(F)C(F)(F)C(F)(F)C(F)(F)C(F)(F)C(F)(F)C(F)(F)F,inactive,–
